Measurements reported in PubChem BioAssay (NCI).
This is part of a sample that, as a whole, favours compounds with a hit. Of some 83,000 tested, about 20% had one in any assay.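 Note: values are percent growth. 100 is the growth of untreated cells, values between 100 and 0 indicate rising inhibition; between -100 and 0 indicates cell death.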 Active and inactive are the calls of the source. How the source made its calls: active means growth percent below 10; inactive means the rest.

system: DU-145 prostate; test: NCI-60 one-dose screen, 48 h (100 = growth as untreated, 0 = no growth, -100 = all killed); conditions: 10 µM unless noted

SMILES | growth
Cc1ccc(Nc2ccc(O)c3c2C(=O)c2c(O)ccc(Nc4ccc(C)cc4)c2C3=O)cc1 | 124% (inactive)
CCOc1ccc2c(c1)/C(=C\C=C\C1CC(C)C3CC(OCC)CCC3N1CC)CC(C)N2CC (configuration not stated) | 14.8% (inactive)
COc1ccc(C(Cn2ccnc2)Sc2ccc(Cl)c(Cl)c2)cc1 (configuration not stated) | 100% (inactive)
Oc1ccc(Cl)cc1C(c1cc(Cl)ccc1O)C(Cl)(Cl)Cl | -47.8% (active)
CCc1cccc(CC)c1N1C(=O)C=CC1=O | 112% (inactive)
CCCC[n+]1c(/C=C\c2c(OC)cc(OC)cc2OC)ccc2ccccc21 | 23% (inactive)
Cc1nn(CCO)c(C)c1N=[N+]([O-])c1c(C)nn(CCO)c1C | -9.05% (active)
O=C1C(=O)c2cccnc2-c2ncccc21 | -74% (active)
COC(=O)c1ccc(=O)c2nc3/c(=C/O)c(O)cc(=O)c3[nH]c12 | 29.5% (inactive)
COc1cc(OC)c(/C=C/c2c3ccccc3cc[n+]2C)c(OC)c1 | 36.5% (inactive)
CC(C)(C)CC(C)(C)c1ccc(OCCOCCSC(=N)N)cc1 | 53.8% (inactive)
CC(=O)C1Cc2ccccc2C1=O (configuration not stated) | 106% (inactive)
O=C1C=C(Cl)C(=O)c2ccccc21 | 118% (inactive)
CCCOC(=O)c1nc(N(CC2CCCCC2)C(=O)NC)sc1/N=C/c1ccccc1 | 44.7% (inactive)
Cc1nc([N+](=O)[O-])c(Sc2nncc(-c3ccccc3)n2)n1C | 67.3% (inactive)
Cc1nnc(N/N=C/c2ccc([N+](=O)[O-])o2)[nH]c1=O | 19.4% (inactive)
CC12CCC(O)CC1=CCC1C2CCC2(C)C3=NN=CC3CC12 (configuration not stated) | 122% (inactive)
